The source of these data is PubChem BioAssay (EPA / NIEHS).

For orientation: AC50 means the concentration giving half of the maximal activity seen.

Each structure is given as a SMILES string. Active and inactive are the calls of the source. Rule for the calls: active = hit-call score of the fitted dose curve at least 0.9, where 1 is the maximum; inactive = score below 0.9.

Read-out in assay [1]: TIMP metallopeptidase inhibitor 2 (TIMP2), TIMP2 (gene 7077)
In words: BSK_KF3CT_TIMP2: BioMAP Diversity Plus: KF3CT Assay for TIMP metallopeptidase inhibitor 2 (TIMP2) Biomarker Activity (AID 2283071). The following applies: primary human keratinocytes with fibroblasts; actives raise or lower the signal. The essentials:
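TIMP-2 measured by ELISA at 24 h in human keratinocyte/fibroblast primary co-cultures exposed to chemicals. Both increases and decreases were fitted against DMSO. Parallel cultures were stained with SRB for total protein as an overt-cytotoxicity check.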

Read-out in assay [2]: Transforming growth factor beta 1 (TGFb1), TGFB1 (gene 7040)
In words: BSK_KF3CT_TGFb1: BioMAP Diversity Plus: KF3CT Assay for Transforming growth factor beta 1 (TGFb1) Biomarker Activity (AID 2283072). The following applies: primary human keratinocytes with fibroblasts; actives raise or lower the signal. The gist of the method:
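ELISA quantifies TGF-b1 at 24 h post-dose in a primary human skin co-culture of keratinocytes and fibroblasts, with gain or loss judged against DMSO. Parallel SRB total-protein staining flags overt cytotoxicity.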

Read-out in assay [3]: C-C motif chemokine 2 (Homo sapiens) (UniProt P13500)
In words: BSK_KF3CT_MCP1: BioMAP Diversity Plus: KF3CT Assay for Monocyte Chemoattractant Protein 1 (MCP1/CCL2) Biomarker Activity (AID 2283073). The following applies: primary human keratinocytes with fibroblasts; actives raise or lower the signal. The essentials:
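Human keratinocyte plus foreskin fibroblast primary co-culture exposed to chemical for 24 h. MCP-1 levels measured by ELISA. Bidirectional curve fitting relative to DMSO negative control as baseline.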

Read-out in assay [4]: Matrix Metallopeptidase 9 (MMP9), MMP9 (gene 4318)
In words: BSK_KF3CT_MMP9: BioMAP Diversity Plus: KF3CT Assay for Matrix Metallopeptidase 9 (MMP9) Biomarker Activity (AID 2283074). The note with it: primary human keratinocytes with fibroblasts; actives raise or lower the signal. The essentials:
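ELISA read-out of MMP-9 at 24 h post-dosing in a co-culture of human skin keratinocytes and foreskin fibroblasts. Gain or loss of signal was fitted in both directions against DMSO.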

Read-out in assay [5]: urokinase plasminogen activator (uPA), PLAU (gene 5328)
The assay is described as follows: BSK_KF3CT_uPA: BioMAP Diversity Plus: KF3CT Assay for urokinase plasminogen activator (uPA) Biomarker Activity (AID 2283075). The note with it: primary human keratinocytes with fibroblasts; actives raise or lower the signal. The gist of the method: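 Skin co-culture (keratinocytes + foreskin fibroblasts), human primary; 24 h post-dose; uPA by ELISA; gain/loss fit vs DMSO baseline.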

Read-out in assay [6]: CD40, CD40 (gene 958)
The assay is described as follows: BSK_LPS_CD40: BioMAP Diversity Plus: LPS Assay for CD40 Biomarker Activity (AID 2283076). The note with it: primary human HUVEC with PBMC; actives raise or lower the signal. The essentials: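 Primary human umbilical vein endothelial cells co-cultured with peripheral blood mononuclear cells, LPS-stimulated, were dosed with chemical and read 24 h later. CD40 levels were measured by ELISA and fitted bidirectionally against DMSO as negative control and baseline.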

Read-out in assay [7]: E-selectin (Homo sapiens) (UniProt P16581)
The assay is described as follows: BSK_LPS_Eselectin: BioMAP Diversity Plus: LPS Assay for Eselectin Biomarker Activity (AID 2283077). The following applies: primary human HUVEC with PBMC; actives raise or lower the signal. The essentials: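 Human umbilical vein endothelial cells co-cultured with peripheral blood mononuclear cells under LPS stimulation; E-selectin measured by ELISA 24 h after chemical dosing. Activity fitted bidirectionally against DMSO as negative control and baseline.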

Read-out in assay [8]: Interleukin-8 (IL8), CXCL8 (gene 3576)
In words: BSK_LPS_IL8: BioMAP Diversity Plus: LPS Assay for Interleukin-8 (IL8) Biomarker Activity (AID 2283078). The following applies: primary human HUVEC with PBMC; actives raise or lower the signal. The gist of the method: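 Human umbilical vein endothelial cells co-cultured with PBMC were stimulated with LPS; IL-8 levels were measured by ELISA 24 h after chemical dosing. Activity was fitted bidirectionally against DMSO as negative control and baseline.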

The nature of assay [9]: BSK_LPS_SRB: Viability Assessment in the BioMAP Diversity Plus: LPS Assay (AID 2283079).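 Note: total protein by sulforhodamine B absorbance as a cytotoxicity measure; measured one day after compound addition.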 The following applies: primary human HUVEC with PBMC. The essentials: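 Human umbilical vein endothelial cells co-cultured with PBMC (LPS system) were dosed for 24 h. Total protein was stained with 0.1% sulforhodamine B after 10% TCA fixation, read at 560 nm, and fitted bidirectionally against DMSO baseline.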

Read-out in assay [10]: Interleukin-1 alpha (IL1a), IL1A (gene 3552)
In words: BSK_LPS_IL1a: BioMAP Diversity Plus: LPS Assay for Interleukin-1 alpha (IL1a) Biomarker Activity (AID 2283080). The note with it: primary human HUVEC with PBMC; actives raise or lower the signal. The essentials:
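Human umbilical vein endothelial cells co-cultured with peripheral blood mononuclear cells were LPS-stimulated and exposed to test chemicals for 24 h. IL-1 alpha was quantified by ELISA, with bidirectional curve fitting against DMSO as the negative control and baseline.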

Read-out in assay [11]: Monocyte Chemoattractant Protein-1 (MCP1), CCL2 (gene 6347)
The assay is described as follows: BSK_LPS_MCP1: BioMAP Diversity Plus: LPS Assay for Monocyte Chemoattractant Protein-1 (MCP1) Biomarker Activity (AID 2283081). The note with it: primary human HUVEC with PBMC; actives raise or lower the signal. The essentials: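 HUVEC plus PBMC co-culture (human primary cells, LPS system) exposed to test chemical for 24 h; MCP-1 measured by ELISA. Bidirectional curve fitting against DMSO baseline; parallel SRB total-protein staining flags overt cytotoxicity.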

Assay [12] can be described thus: BSK_LPS_PGE2: BioMAP Diversity Plus: LPS Assay for Prostaglandin E2 (PGE2) Biomarker Activity (AID 2283082). The following applies: primary human HUVEC with PBMC; actives raise or lower the signal. The gist of the method:
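PGE2 release measured by ELISA in an LPS-activated co-culture of human umbilical vein endothelial cells and peripheral blood mononuclear cells, read at 24 h post-dosing. DMSO served as baseline for bidirectional curve fitting.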

Read-out in assay [13]: Macrophage colony-stimulating factor (MCSF), CSF1 (gene 1435)
In words: BSK_LPS_MCSF: BioMAP Diversity Plus: LPS Assay for Macrophage colony-stimulating factor (MCSF) Biomarker Activity (AID 2283083). The following applies: primary human HUVEC with PBMC; actives raise or lower the signal. The essentials: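 Human umbilical vein endothelial cells co-cultured with peripheral blood mononuclear cells were exposed to compound for 24 h. M-CSF levels were measured by ELISA, and bidirectional curve fitting used DMSO as the negative control and baseline.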

Read-out in assay [14]: Tissue Factor, F3 (gene 2152)
In words: BSK_LPS_TissueFactor: BioMAP Diversity Plus: LPS Assay for Tissue Factor Biomarker Activity (AID 2283084). The following applies: primary human HUVEC with PBMC; actives raise or lower the signal. The gist of the method:
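Human umbilical vein endothelial cells co-cultured with peripheral blood mononuclear cells were dosed and stimulated with LPS. Cell-surface CD142 was quantified by ELISA at 24 h. Activity was fitted bidirectionally against DMSO baseline.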

Read-out in assay [15]: Tumor necrosis factor (Homo sapiens) (UniProt P01375)
In words: BSK_LPS_TNFa: BioMAP Diversity Plus: LPS Assay for Tumour Necrosis Factor alpha (TNFa) Biomarker Activity (AID 2283085).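 For AC50: TNFa protein level quantified by ELISA in the co-culture.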 The following applies: primary human HUVEC with PBMC; actives raise or lower the signal. The gist of the method: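 TNFa was quantified by ELISA in LPS-activated co-cultures of human endothelial cells and PBMC, 24 h post-dosing. Both increases and decreases versus DMSO were fitted.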

Read-out in assay [16]: Vascular cell adhesion molecule 1 (VCAM1), VCAM1 (gene 7412)
In words: BSK_LPS_VCAM1: BioMAP Diversity Plus: LPS Assay for Vascular cell adhesion molecule 1 (VCAM1) Biomarker Activity (AID 2283086). The note with it: primary human HUVEC with PBMC; actives raise or lower the signal. The essentials: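 VCAM-1 quantified by ELISA in an LPS-activated co-culture of human endothelial cells and peripheral blood mononuclear cells, read 24 h post-treatment. Fitted in both directions versus DMSO; parallel SRB staining flags overt cytotoxicity.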

Read-out in a further assay: CD38, CD38 (gene 952)
In words: BSK_SAg_CD38: BioMAP Diversity Plus: SAg Assay for CD38 Biomarker Activity (AID 2283087). The note with it: primary human HUVEC with PBMC; actives raise or lower the signal. The essentials: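 CD38 quantified by ELISA (fluorescence) in a superantigen-activated endothelial cell–PBMC co-culture at 24 h post-dose. Activity fitted in both directions relative to DMSO; parallel SRB and Alamar Blue cytotoxicity read-outs.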

Read-out in assay [17]: CD40, CD40 (gene 958)
The assay is described as follows: BSK_SAg_CD40: BioMAP Diversity Plus: SAg Assay for CD40 Biomarker Activity (AID 2283088). The note with it: primary human HUVEC with PBMC; actives raise or lower the signal. The gist of the method: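 Human umbilical vein endothelial cells co-cultured with PBMC; CD40 levels measured by ELISA with fluorescence read-out 24 h after chemical dosing. Gain or loss of signal fitted bidirectionally against DMSO baseline.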

Read-out in a further assay: CD69, CD69 (gene 969)
In words: BSK_SAg_CD69: BioMAP Diversity Plus: SAg Assay for CD69 Biomarker Activity (AID 2283089). The following applies: primary human HUVEC with PBMC; actives raise or lower the signal. The essentials:
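Primary human vascular co-culture (umbilical vein endothelium with peripheral blood mononuclear cells) exposed to test chemical for 24 h. CD69 levels quantified by fluorescence ELISA; DMSO served as negative control for bidirectional fitting.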

Read-out in assay [18]: Monocyte Chemoattractant Protein-1 (MCP1), CCL2 (gene 6347)
The assay is described as follows: BSK_SAg_MCP1: BioMAP Diversity Plus: SAg Assay for Monocyte Chemoattractant Protein-1 (MCP1) Biomarker Activity (AID 2283090). The note with it: primary human HUVEC with PBMC; actives raise or lower the signal. The gist of the method: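 Values derive from bidirectional fitting of ELISA-measured MCP1 against DMSO controls. Readings were taken 24 h after dosing human vascular endothelial cells co-cultured with peripheral blood mononuclear cells under superantigen stimulation.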

E-selectin (Homo sapiens), sequence (P16581 whole entry, looked up): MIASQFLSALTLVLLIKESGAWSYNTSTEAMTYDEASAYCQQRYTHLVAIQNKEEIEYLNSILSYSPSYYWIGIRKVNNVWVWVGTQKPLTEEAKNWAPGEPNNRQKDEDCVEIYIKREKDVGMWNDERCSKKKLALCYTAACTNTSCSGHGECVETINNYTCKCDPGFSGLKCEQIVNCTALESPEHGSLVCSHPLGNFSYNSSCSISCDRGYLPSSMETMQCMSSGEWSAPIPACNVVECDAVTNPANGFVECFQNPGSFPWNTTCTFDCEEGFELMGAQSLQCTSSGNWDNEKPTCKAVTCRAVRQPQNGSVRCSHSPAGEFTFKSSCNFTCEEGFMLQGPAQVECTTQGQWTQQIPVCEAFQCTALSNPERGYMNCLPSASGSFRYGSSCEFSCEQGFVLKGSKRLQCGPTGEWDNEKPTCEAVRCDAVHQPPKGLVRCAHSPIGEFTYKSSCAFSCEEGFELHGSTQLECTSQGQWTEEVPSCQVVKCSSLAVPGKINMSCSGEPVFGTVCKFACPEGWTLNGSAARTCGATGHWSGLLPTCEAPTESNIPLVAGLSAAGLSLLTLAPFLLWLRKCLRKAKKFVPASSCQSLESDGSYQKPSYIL
Tumor necrosis factor (Homo sapiens), sequence (P01375 whole entry, looked up): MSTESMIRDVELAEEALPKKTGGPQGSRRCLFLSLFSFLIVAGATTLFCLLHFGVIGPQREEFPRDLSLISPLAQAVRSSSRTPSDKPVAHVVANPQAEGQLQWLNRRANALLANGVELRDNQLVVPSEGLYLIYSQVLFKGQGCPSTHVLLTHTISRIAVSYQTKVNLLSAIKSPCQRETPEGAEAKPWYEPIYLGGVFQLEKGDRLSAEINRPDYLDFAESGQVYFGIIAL

Take `CSc1nc(NC(C)C)nc(NC(C)C)n1`: the outcome in assay [1] was “inactive”; in assay [2], “inactive”; in assay [3], “inactive”; in assay [4], “inactive”; in assay [5], “inactive”; with CD40, CD40 (gene 958) [6], “inactive”. The result in assay [7], in [8], in [9], in assay [10], in assay [11] and in assay [12] was inactive. For the same compound, the outcome in assay [13] was “inactive”; in [14], “inactive”; in assay [16] it was “inactive”; with CD38, CD38 (gene 952), “inactive”; with CD40, CD40 (gene 958) [17] it was “inactive”; in the assay with CD69, CD69 (gene 969) it was “inactive”. Also, the AC50 in assay [15] was 4.47 µM (active); in [18], 36.5 µM (active).

For the compound `COc1cc(OC)nc(Sc2cccc(Cl)c2C(=O)O)n1`, the outcome in assay [1], in [2], in [3], in assay [4], in [5] and in [7] was inactive. In addition, the result in assay [8], in assay [9], in assay [10], in [11], in assay [12] and in [13] was inactive. In addition, the outcome in assay [14] is “inactive”; in assay [15], “inactive”; in [16] it was “inactive”; in the assay with CD38, CD38 (gene 952), “inactive”; with CD69, CD69 (gene 969), “inactive”; in assay [18], “inactive”.

`CN1COCN(Cc2cnc(Cl)s2)C1=N[N+](=O)[O-]`: the outcome in assay [1] was “inactive”; in assay [2], “inactive”; in assay [3], “inactive”; in [4] it was “inactive”; in assay [5] it was “inactive”; with CD40, CD40 (gene 958) [6], “inactive”. The outcome in [7], in assay [8], in assay [9], in [10], in assay [11] and in assay [12] was inactive. Besides, the outcome was “inactive” in [13]; “inactive” in assay [14]; “inactive” in assay [15]; “inactive” in assay [16]; “inactive” with CD38, CD38 (gene 952); “inactive” with CD69, CD69 (gene 969). The outcome in assay [18] was inactive. Moreover, the AC50 with CD40, CD40 (gene 958) [17] was 3.79 µM (active).
